# Experimental data taken from PubChem BioAssay (NCI).
# The panel holds about 83,000 compounds, 20% with a hit somewhere; the sample as a whole holds those more often.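 Activity criterion: percent growth below 10, measured after cells in 96-well plates were exposed to a single compound concentration for 48 hours.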 Unmarked numbers belong to inactive results. Active and inactive are the calls of the source.
# Tests used:
# Test in all cases: NCI-60 one-dose screen, 48 h (100 = growth as untreated, 0 = no growth, -100 = all killed)
# Conditions in all cases: 10 µM unless noted
# [1] = system: EKVX NSCLC
# [2] = system: SN12C renal
# [3] = system: UO-31 renal
# [4] = system: TK-10 renal
# [5] = system: ACHN renal
# [6] = system: CAKI-1 renal
# [7] = system: A498 renal
# [8] = system: CCRF-CEM leukemia
# [9] = system: MOLT-4 leukemia
Structure (SMILES),growth [1],growth [2],growth [3],growth [4],growth [5],growth [6],growth [7],growth [8],growth [9]
S=C(NCCc1ccccc1)Nc1ccc(OCc2nc3ccc(Cl)cc3[nH]2)cc1,33.1%,11.6%,13.9%,62.4%,14%,25.2%,95.6%,9.55% (active),13.8%
O=C(Nc1nc2ccccc2s1)Nc1ccccc1Cl,64.5%,83.9%,66.8%,84.7%,49.3%,45.2%,162%,97.5%,107%
COc1ccc(C(=O)c2cc(C(C)=O)c3c(C)cc(C)cn23)cc1,49.4%,55%,67.5%,57.4%,56.6%,38.6%,86.1%,104%,82.3%
C[C@H]1[C@@H](CC(=O)N[C@@H](Cc2coc3ccccc23)B(O)O)O[C@@H]2OC3(C)CC[C@H]4[C@H](C)CC[C@@H]1[C@@]24O3,28.2%,6% (active),12.4%,1.76% (active),6.94% (active),15.5%,44.5%,-0.752% (active),14.2%
Nc1nn2c(-c3cc4cc(Br)ccc4oc3=O)ccnc2c1N=Nc1ccc(Br)cc1,25.9%,-23.6% (active),0.343% (active),23.4%,10.7%,3.98% (active),-4.21% (active),96.6%,83.1%
COc1c(F)ccc(C(=O)Nc2ccc3nc(NC(=O)C4CCCN(S(=O)(=O)c5ccc(C(C)(C)C)cc5)C4)sc3c2)c1F (stereo not given),59%,57%,44.3%,93.6%,63.4%,69.3%,84.7%,57.9%,29.7%
O=C(Nc1nc2ccc([N+](=O)[O-])cc2s1)Nc1ccc(Cl)cc1Cl,40.7%,29.4%,59.8%,40.9%,37.3%,57.2%,-0.785% (active),42.1%,33.9%
Cc1ccc(C2CC(c3ccc(NC(=O)Nc4ccccc4)cc3)=NN2c2ccc(S(N)(=O)=O)cc2)cc1 (stereo not given),-95.1% (active),-91.6% (active),-100% (active),-81.4% (active),-100% (active),-98.2% (active),-93% (active),-17.7% (active),-27.8% (active)
CN(C)CCCc1ccc(Nc2cnn(C)c(=O)c2Cl)cc1,98.1%,100%,88.1%,109%,113%,83.5%,94.7%,102%,115%
Cc1ccc(C(C(=O)NC2CCCCC2)N(Cc2ccccc2Cl)C(=O)c2ccc(CN3CCOCC3)o2)o1 (stereo not given),,95%,71.1%,101%,104%,72.4%,119%,86.8%,70.3%
COc1cc(CNC(=O)C[C@H](C)CCC=C(C)C)ccc1OCc1cn(-c2cccc(C(F)(F)F)c2)nn1,92.1%,27.1%,75.7%,102%,77.6%,73.6%,91%,97.1%,84.8%
O=C(N/N=C/c1ccoc1)c1[nH]c2ccc(Br)cc2c1-c1ccccc1,-97.6% (active),-95.8% (active),-82.5% (active),,-100% (active),-99.6% (active),-82.9% (active),-12.1% (active),-5.76% (active)
COc1ccc(C(=O)C[n+]2cccc3c4ccccc4ccc32)cc1,43.2%,17.4%,56.5%,73.6%,79%,79%,102%,52.5%,32%
